Test results published in the supplement of paper PMC10681739.

Experiments:
RUNX1 [1] = target: RUNX1 (UniProt Q01196); test: RUNX1 binding intensity (PBM fluorescence), RUNX1 alone (arbitrary fluorescence units); higher = stronger binding; conditions: RUNX1 concentration 2 nM; ETS1 concentration 0 nM
Procedure: (§1)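 Cooperative gcPBM on 36-bp genomic probes with neighbouring ETS1 and RUNX1 sites. Recombinant human RUNX1 (2 nM) was incubated alone or with ETS1 (25 nM) and detected with anti-RUNX1 antibody plus Alexa488 secondary. Values are medians over 4 replicate spots; the RUNX1+ETS1 data were normalised to the RUNX1-only data. The probes sit in constant array flanks that are not printed.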

RUNX1 [2] = target: RUNX1 (UniProt Q01196); test: RUNX1 binding intensity (PBM fluorescence) in presence of ETS1, normalised to RUNX1-only experiment (arbitrary fluorescence units); higher = stronger binding; conditions: RUNX1 concentration 2 nM; ETS1 concentration 25 nM
Procedure: as §1

ETS1 = target: T1, ETS1 (UniProt P14921); test: ETS1 binding intensity (PBM fluorescence) in presence of RUNX1, normalised to ETS1-only experiment (arbitrary fluorescence units); higher = stronger binding; conditions: ETS1 concentration 1 nM; RUNX1 concentration 25 nM
T1 sequence: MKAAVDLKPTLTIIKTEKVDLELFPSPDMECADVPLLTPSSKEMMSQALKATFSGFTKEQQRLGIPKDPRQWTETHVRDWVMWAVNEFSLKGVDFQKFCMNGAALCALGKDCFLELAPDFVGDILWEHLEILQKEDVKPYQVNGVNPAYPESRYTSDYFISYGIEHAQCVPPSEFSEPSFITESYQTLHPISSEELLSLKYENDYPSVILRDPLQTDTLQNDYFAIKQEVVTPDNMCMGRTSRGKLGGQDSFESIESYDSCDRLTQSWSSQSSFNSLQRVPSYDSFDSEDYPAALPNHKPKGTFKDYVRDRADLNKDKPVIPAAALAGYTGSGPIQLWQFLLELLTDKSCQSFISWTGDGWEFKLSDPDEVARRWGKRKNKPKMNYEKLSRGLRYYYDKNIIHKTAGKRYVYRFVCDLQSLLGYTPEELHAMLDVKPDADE
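Throughout, for RUNX1 binding intensity (PBM fluorescence) in presence of ETS1, normalised to RUNX1-only experiment: Full-length recombinant human ETS1 or RUNX1 bound to double-stranded 36-bp genomic probes on microarrays, detected by protein-specific primary antibody and Alexa488 secondary, spot fluorescence as median of four replicate spots.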
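Throughout, for RUNX1 binding intensity (PBM fluorescence), RUNX1 alone: Full-length recombinant human RUNX1 bound to double-stranded 36-bp genomic probes on a high-density microarray, scored as Alexa488 fluorescence per spot via anti-RUNX1 antibody, median of four replicate spots.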

Sequence of RUNX1 (Q01196 whole entry): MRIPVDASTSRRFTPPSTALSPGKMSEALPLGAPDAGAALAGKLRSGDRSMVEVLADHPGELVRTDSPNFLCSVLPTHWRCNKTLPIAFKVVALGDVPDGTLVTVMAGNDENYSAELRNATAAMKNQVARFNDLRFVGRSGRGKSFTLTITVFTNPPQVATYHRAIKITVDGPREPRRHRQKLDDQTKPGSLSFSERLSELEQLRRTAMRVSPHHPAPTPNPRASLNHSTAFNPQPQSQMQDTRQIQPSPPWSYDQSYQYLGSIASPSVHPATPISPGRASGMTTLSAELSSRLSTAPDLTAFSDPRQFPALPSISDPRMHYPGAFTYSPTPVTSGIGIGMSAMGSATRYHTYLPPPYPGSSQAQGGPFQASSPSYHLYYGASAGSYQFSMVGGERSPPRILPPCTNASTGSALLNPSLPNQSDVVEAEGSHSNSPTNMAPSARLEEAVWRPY

Row | Sequence | RUNX1 binding intensity (RUNX1 [1]) | RUNX1 binding intensity (RUNX1 [2]) | ETS1 binding intensity (ETS1)
1 | TATCGACAAAAGTTCCGGCCCGCGGTAGCGGAGGGA | 879 | 970 | –
2 | GTGCCTTTTCATGTGGGATGTGGCTTCAAGGAGACC | 911 | 822 | –
3 | GAGTTCTCCGCTTCCTTGCGGCCGGCGGGATTAGCC | 907 | 1030 | –
4 | GGCGGGGCATCCGGCAGCACCGCCTGCGGGCGCCCG | 667 | 1070 | –
5 | TTAGAGCTGACATCCTTGCGGTCCACAGCCTCCAAA | 961 | 1090 | –
6 | TTACTTCCTGAGGGTGCACAGGCTGTGGTCGTCTAT | 760 | 2070 | –
7 | CAAGGAGGCTTCCTGCGTGGGGCCGCAGAGCGAGTC | 658 | 869 | –
8 | CGGGCCGGATCGCCTTCGCCGCCGCCCGCCCGCAAA | 979 | 866 | –
9 | GCTCTGGGTCACACAGGATGTGGTTTTTGAAGTTTG | 1210 | 10400 | –
10 | CTTAGGACTTCCCGTAGATGGTGGTCTGTGCTAAGG | 706 | 1050 | –
11 | GATGACTTCCTCAGTTCAGGGCTATGTGCGGGGGAG | 833 | 1060 | –
12 | GGGTCGCGGCCTTCCGGCGAACGCGGTTACCGTGGA | 853 | 1380 | –
13 | GACACAAGACAGTTTCCGTCAGTGGTTAAGCCCTAA | 845 | 1270 | –
14 | TGCAGCGCATCCTGGGACGTGCGGGCGGTGCATGAG | 727 | 923 | –
15 | AGCTCTAAGGTTCCGCCTGCGGGCAGCAAGCGGAGG | 920 | 902 | –
16 | CCATTTCCCGCCTACCGACCTGCTGCACCGCACGGA | 1430 | 3390 | –
17 | CACTCCCCGAATCCGGTCTGCGGCGCGCTCGGGGCC | 774 | 1250 | –
18 | CGGCTAGGAAATAAAGAGCCTTCTCTCCGCGGTAGG | 2270 | 2200 | –
19 | AGAGGCTTCCTGAGGAACTGGTGTGGTCAGGGGAGC | 740 | 1010 | –
20 | GCACGGCGGAATTTCAAATGGGGTTTTGTGGTTTCT | 1220 | 1280 | –
21 | GCTGGGCCATCCTGCCACATGCACCGCATCTCTGGG | 759 | 878 | –
22 | GGGCATGGTGGCTTCCGACCGCGGGGACCCCGAGAG | 738 | 956 | –
23 | ATTAAAAAAATTTCCTTTGTGGTCACTTAGTTATTA | 1350 | 1520 | –
24 | ATAGACCCAGCCCGTCCGGTAACCGCGCTCCTCGAT | 836 | 913 | –

Row | Sequence | RUNX1 binding intensity (RUNX1 [1]) | RUNX1 binding intensity (RUNX1 [2]) | ETS1 binding intensity (ETS1)
25 | AGTTTTCCGTCGGGCTCCCAGTGACGCCGCAGAGGT | 764 | 1180 | –
26 | GCCCCTTTTTCCTGGGATGAGCGGTTAGCGGAGGGG | 1090 | 1080 | –
27 | CACCCTGCCACTTCCCTAAACTCCCCGCACAGGCCG | 1640 | 2140 | –
28 | TCCTGCCCTCCCATCCTGTGGTCAGAGGCCAGGGCT | 854 | 1580 | –
29 | GGCGGTGCACTCTGGGAAATGTGGTTTTCGCGGCGC | 1090 | 1500 | –
30 | GGCGAGGCTGAGAGGAAACCACACTCTCACTGGGGT | 933 | 921 | –
31 | GGGGTCAGGAAATGGGTGTGCCGCGGGTAAGGCGCT | 733 | 984 | –
32 | AACAGGCAAAGGACAGGATGTGGTGAGCGTCGGCCC | 774 | 3040 | –
33 | TTTGTTGTTCCGGGTGCGAGGCGGCCGCAGCTTCCA | 1090 | 1180 | –
34 | GCGGGCAGGATCTTCCTGTGGTTTGCCTTGCCCACT | 904 | 2190 | –
35 | TTACCCCAGGAAAAGCCTCCTCACCGCAGTGACCAG | 998 | 905 | –
36 | GAGGGAGCAGTTCCGGGTGCGGTGCGCGCCAGGGGC | 1650 | 2060 | –
37 | TAGGCGGAAAGCCCGCTAGCCTAAACCACAGAGGGT | 896 | 872 | –
38 | GGGTGAGTATTTCCTCCTGCGGTGGGTCGGCATGTA | 796 | 1570 | –
39 | CCACCTCCTCCGGACGCCGCCCGCAACTGAGCATGC | 1030 | 1230 | –
40 | GGCACCGGAAGTAGAGCTGCCCCTAGTTGCGGCAGT | 767 | 1380 | 12800
41 | AAACATCATAGGAAGTGGATTTTGTGGTGAGAGACA | 870 | 1130 | 3880
42 | TTGGTGACCTCTTCCTGTCCGCTGTGGTGTTGTTAC | 841 | 2350 | 1240
43 | CTTAGTGTTTGAGGATGTGGGTTTTACAATCAGATC | 769 | 1310 | 2490
44 | GTCGGAAGTGGCCGTGAGCCCAAGCCGCGGTCCCGG | 678 | 951 | 486
45 | CCCTCAGCGGAAGTGGAAGCTGTGGTTTCCAAAGGC | 916 | 3570 | 17000
46 | GCCAGGAGGACTTCCGGGTGGGTGTGGTATCTGCGA | 780 | 2300 | 2540
47 | CATGGTTGTTATTTCCTCACCACAATATGTGACATT | 1200 | 1300 | 463
